From publication PMC7862700, “An all-to-all approach to the identification of sequence-specific readers for epigenetic DNA modifications on cytosine”

Assays:
Experiment in all cases: DAPPL (digital affinity profiling via proximity ligation, sequencing); 10 mM Tris-HCl pH 7.5, 50 mM NaCl, 1 mM DTT, 4% glycerol, room temperature, 30 min; GST-TFs on glutathione beads, 16-mer random dsDNA library, 0.1% formaldehyde crosslink after washing; high values mean tight binding
FEV = target: T1, FEV (Homo sapiens, UniProt Q99581 1-238); details: protein: recombinant; tags: N-terminal GST; dsDNA, one strand shown
T1 sequence: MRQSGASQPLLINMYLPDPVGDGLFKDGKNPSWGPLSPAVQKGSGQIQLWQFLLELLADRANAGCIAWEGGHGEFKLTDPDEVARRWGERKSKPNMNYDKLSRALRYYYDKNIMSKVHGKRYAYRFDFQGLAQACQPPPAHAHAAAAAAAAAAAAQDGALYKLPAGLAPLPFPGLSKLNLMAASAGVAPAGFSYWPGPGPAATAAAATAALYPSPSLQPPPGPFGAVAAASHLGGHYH
In short: (§1)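 Human transcription factors fused to GST were expressed in yeast, captured on glutathione beads, given DNA barcodes and pooled with a GST-only negative control. Pools were incubated with 200 nmole of a 16-mer random double-stranded DNA library in Tris/NaCl/DTT/glycerol buffer at room temperature for 30 min. They were then washed, crosslinked with 0.1% formaldehyde, proximity-ligated (BsaI/T4 ligase, 1 h, 37 °C), PCR-amplified and sequenced on an Illumina NextSeq500. Binding signal is each 6-mer's read frequency for a factor divided by its frequency for the GST control.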

ETV5 = ETV5 (Homo sapiens, UniProt P41161 1-510); details: protein: recombinant; tags: N-terminal GST; dsDNA, one strand shown
In short: as §1

HSF1 = HSF1 (Homo sapiens, UniProt Q00613 1-529); details: protein: recombinant; tags: N-terminal GST; chain copies: 3; dsDNA, one strand shown
In short: as §1

SPIC = target: T2, SPIC (Homo sapiens, UniProt Q8N5J4 1-248); details: protein: recombinant; tags: N-terminal GST; dsDNA, one strand shown
T2 sequence: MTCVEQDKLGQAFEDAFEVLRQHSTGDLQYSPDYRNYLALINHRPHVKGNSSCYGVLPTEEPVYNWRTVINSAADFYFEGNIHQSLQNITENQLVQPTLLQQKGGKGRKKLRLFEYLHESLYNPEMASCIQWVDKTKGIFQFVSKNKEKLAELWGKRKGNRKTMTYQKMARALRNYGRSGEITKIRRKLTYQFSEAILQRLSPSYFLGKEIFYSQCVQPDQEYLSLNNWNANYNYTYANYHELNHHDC
In short: as §1

ELF4 = ELF4 (Homo sapiens, UniProt Q99607 1-663); details: protein: recombinant; tags: N-terminal GST; dsDNA, one strand shown
In short: as §1

ELK4 = target: T3, ELK4 (Homo sapiens, UniProt P28324-2 1-405); details: protein: recombinant; tags: N-terminal GST; dsDNA, one strand shown
T3 sequence: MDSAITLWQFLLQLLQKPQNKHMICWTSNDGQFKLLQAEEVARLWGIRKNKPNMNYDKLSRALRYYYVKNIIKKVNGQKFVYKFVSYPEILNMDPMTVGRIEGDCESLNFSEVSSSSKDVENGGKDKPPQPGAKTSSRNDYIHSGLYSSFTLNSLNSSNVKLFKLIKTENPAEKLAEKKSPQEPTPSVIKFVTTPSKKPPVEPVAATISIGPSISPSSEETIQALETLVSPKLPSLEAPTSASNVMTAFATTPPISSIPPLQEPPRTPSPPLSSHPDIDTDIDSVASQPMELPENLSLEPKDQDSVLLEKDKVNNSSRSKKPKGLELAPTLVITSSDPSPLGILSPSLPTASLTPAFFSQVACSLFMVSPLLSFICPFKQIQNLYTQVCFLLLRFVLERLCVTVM
In short: as §1

ETV2 = target: T4, ETV2 (Homo sapiens, UniProt O00321 1-342); details: protein: recombinant; tags: N-terminal GST; dsDNA, one strand shown
T4 sequence: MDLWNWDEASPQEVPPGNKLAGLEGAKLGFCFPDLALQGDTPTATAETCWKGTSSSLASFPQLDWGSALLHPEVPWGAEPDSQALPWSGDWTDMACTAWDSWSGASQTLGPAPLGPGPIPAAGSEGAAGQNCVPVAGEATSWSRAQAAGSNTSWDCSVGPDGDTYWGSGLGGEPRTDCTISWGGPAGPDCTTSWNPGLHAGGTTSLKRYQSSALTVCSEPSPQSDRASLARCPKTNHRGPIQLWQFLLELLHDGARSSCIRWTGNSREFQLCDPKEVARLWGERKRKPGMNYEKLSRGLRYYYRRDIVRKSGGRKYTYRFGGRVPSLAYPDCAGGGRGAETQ
In short: as §1

ELF3 = target: T5, ELF3 (Homo sapiens, UniProt P78545 1-371); details: protein: recombinant; tags: N-terminal GST; dsDNA, one strand shown
T5 sequence: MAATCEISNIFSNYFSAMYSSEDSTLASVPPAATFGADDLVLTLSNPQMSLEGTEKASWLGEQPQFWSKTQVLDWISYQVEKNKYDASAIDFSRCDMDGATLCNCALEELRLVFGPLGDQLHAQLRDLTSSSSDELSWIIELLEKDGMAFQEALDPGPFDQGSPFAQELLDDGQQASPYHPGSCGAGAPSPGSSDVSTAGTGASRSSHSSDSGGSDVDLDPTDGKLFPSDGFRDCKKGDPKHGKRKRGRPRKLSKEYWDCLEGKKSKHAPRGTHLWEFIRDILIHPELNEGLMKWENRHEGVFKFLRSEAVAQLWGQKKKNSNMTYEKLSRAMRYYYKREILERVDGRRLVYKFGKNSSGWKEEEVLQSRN
In short: as §1

CRX = CRX (Homo sapiens, UniProt O43186 1-299); details: protein: recombinant; tags: N-terminal GST; dsDNA, one strand shown
In short: as §1

ETV1 = ETV1 (Homo sapiens, UniProt P50549 1-477); details: protein: recombinant; tags: N-terminal GST; dsDNA, one strand shown
In short: as §1

ERF = target: T6, ERF (Homo sapiens, UniProt P50548 1-548); details: protein: recombinant; tags: N-terminal GST; dsDNA, one strand shown
T6 sequence: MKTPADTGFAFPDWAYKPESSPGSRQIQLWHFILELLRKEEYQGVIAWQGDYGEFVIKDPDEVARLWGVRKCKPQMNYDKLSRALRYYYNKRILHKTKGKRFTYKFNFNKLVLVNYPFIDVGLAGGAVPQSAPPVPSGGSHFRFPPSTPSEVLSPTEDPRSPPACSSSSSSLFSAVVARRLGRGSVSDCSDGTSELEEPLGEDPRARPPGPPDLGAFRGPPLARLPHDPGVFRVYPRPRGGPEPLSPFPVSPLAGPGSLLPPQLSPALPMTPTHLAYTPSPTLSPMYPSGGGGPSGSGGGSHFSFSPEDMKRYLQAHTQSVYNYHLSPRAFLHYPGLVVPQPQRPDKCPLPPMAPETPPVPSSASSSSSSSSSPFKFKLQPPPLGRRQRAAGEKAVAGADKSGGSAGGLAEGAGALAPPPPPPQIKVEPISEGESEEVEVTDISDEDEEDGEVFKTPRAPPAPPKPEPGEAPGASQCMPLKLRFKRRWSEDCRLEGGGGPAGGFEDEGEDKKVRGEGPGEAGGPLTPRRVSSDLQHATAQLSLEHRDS
In short: as §1

ETV3L = target: T7, ETV3L (Homo sapiens, UniProt Q6ZN32 1-361); details: protein: recombinant; tags: N-terminal GST; dsDNA, one strand shown
T7 sequence: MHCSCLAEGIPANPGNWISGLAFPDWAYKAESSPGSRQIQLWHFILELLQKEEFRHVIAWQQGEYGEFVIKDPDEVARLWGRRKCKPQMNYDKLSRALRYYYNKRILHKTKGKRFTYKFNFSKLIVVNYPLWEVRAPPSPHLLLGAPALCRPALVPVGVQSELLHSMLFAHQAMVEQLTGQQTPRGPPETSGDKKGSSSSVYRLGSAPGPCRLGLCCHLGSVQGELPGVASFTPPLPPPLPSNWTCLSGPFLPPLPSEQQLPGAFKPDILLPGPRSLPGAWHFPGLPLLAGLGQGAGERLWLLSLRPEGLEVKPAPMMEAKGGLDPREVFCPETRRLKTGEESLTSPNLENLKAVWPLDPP
In short: as §1

ETS2 = target: T8, ETS2 (Homo sapiens, UniProt P15036 1-469); details: protein: recombinant; tags: N-terminal GST; dsDNA, one strand shown
T8 sequence: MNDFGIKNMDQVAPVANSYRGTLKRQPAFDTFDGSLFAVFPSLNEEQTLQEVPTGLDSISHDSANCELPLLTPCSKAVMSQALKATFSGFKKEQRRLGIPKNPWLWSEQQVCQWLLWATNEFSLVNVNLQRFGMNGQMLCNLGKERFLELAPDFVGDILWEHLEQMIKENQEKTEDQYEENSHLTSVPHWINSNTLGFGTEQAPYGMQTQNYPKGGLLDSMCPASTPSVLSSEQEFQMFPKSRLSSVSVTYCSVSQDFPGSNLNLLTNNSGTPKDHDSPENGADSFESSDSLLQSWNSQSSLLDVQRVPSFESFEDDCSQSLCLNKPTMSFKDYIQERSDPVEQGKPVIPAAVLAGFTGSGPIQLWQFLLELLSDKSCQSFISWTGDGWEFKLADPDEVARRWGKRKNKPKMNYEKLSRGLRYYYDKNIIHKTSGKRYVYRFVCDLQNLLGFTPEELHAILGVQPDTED
In short: as §1

SPDEF = target: T9, SPDEF (Homo sapiens, UniProt O95238 1-335); details: protein: recombinant; tags: N-terminal GST; dsDNA, one strand shown
T9 sequence: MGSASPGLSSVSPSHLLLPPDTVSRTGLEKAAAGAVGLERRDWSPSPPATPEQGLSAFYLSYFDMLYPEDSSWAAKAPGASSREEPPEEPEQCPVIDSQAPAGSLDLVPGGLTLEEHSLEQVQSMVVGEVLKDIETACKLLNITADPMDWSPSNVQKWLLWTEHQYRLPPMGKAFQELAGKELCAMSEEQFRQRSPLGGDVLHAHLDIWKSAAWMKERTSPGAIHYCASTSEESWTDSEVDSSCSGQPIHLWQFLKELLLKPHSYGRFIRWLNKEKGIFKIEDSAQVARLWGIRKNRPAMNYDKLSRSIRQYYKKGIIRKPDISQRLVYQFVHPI
In short: as §1

ETV7 = target: T10, ETV7 (Homo sapiens, UniProt Q9Y603 1-341); details: protein: recombinant; tags: N-terminal GST; dsDNA, one strand shown
T10 sequence: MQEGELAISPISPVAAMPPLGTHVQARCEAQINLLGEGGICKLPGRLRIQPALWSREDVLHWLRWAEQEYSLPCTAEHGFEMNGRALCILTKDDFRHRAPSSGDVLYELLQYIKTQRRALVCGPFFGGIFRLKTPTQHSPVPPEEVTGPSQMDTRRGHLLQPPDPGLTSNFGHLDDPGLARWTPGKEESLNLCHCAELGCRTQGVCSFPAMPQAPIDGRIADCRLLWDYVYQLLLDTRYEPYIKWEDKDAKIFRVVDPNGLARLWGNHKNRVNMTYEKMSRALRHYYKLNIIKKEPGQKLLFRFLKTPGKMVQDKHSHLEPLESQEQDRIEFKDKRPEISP
In short: as §1

ELF5 = target: T11, ELF5 (Homo sapiens, UniProt Q9UKW6-2 1-255); details: protein: recombinant; tags: N-terminal GST; dsDNA, one strand shown
T11 sequence: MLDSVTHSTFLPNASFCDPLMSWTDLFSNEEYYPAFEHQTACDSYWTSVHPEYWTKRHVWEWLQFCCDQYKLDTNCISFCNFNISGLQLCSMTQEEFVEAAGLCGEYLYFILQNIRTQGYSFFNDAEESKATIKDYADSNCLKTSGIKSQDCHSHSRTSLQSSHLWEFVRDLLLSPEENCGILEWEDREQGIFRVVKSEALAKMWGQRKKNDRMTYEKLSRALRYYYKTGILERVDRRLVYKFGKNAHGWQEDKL
In short: as §1

ETV3 = target: T12, ETV3 (Homo sapiens, UniProt P41162-2 1-143); details: protein: recombinant; tags: N-terminal GST; dsDNA, one strand shown
T12 sequence: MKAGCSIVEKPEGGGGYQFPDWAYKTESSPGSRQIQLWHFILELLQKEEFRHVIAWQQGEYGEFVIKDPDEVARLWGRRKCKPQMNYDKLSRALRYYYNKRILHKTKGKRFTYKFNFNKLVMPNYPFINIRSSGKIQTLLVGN
In short: as §1

ETV6 = ETV6 (Homo sapiens, UniProt P41212 1-452); details: protein: recombinant; tags: N-terminal GST; dsDNA, one strand shown
In short: as §1

ELF4, sequence (Q99607 whole entry): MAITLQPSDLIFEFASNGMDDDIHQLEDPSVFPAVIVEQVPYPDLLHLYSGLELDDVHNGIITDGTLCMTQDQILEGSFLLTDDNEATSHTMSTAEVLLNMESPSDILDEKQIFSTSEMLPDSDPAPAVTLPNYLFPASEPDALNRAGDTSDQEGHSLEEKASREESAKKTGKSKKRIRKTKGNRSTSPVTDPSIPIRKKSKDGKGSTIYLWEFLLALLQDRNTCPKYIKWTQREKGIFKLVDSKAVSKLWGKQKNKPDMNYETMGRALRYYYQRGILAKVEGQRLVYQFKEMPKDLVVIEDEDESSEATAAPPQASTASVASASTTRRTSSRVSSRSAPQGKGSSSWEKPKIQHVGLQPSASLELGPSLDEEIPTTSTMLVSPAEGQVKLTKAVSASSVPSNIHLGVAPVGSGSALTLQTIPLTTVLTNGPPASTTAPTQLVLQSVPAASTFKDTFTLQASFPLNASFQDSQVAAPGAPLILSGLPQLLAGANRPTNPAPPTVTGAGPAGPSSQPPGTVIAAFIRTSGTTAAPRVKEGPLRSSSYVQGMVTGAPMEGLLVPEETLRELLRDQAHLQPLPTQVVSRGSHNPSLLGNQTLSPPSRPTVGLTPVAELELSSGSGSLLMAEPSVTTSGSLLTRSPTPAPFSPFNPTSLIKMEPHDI
ETV6, sequence (P41212 whole entry): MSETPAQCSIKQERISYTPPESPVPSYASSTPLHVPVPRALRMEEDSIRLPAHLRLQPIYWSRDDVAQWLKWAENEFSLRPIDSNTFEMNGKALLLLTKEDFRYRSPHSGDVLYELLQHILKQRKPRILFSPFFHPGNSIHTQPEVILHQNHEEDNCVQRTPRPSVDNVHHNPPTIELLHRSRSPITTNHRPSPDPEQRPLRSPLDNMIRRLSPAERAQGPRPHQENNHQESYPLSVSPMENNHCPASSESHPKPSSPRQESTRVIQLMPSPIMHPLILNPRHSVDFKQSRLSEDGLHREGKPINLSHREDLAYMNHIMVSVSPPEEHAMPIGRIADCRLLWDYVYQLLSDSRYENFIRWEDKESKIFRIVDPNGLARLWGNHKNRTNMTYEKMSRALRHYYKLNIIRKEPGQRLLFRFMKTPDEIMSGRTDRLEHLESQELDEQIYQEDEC
ETV5, sequence (P41161 whole entry): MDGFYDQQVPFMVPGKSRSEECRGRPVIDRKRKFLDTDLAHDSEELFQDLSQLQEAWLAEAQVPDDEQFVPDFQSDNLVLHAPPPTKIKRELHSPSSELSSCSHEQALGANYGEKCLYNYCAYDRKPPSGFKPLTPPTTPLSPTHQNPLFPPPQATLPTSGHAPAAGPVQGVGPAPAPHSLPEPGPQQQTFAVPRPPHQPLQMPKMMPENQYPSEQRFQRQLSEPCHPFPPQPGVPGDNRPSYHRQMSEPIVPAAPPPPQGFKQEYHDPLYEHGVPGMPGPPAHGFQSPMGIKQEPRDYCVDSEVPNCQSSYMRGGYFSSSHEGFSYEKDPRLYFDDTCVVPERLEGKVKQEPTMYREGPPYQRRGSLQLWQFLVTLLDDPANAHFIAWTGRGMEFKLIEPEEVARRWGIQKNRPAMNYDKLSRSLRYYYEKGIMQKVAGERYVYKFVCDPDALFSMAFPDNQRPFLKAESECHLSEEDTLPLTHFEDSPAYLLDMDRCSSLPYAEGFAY
CRX, sequence (O43186 whole entry): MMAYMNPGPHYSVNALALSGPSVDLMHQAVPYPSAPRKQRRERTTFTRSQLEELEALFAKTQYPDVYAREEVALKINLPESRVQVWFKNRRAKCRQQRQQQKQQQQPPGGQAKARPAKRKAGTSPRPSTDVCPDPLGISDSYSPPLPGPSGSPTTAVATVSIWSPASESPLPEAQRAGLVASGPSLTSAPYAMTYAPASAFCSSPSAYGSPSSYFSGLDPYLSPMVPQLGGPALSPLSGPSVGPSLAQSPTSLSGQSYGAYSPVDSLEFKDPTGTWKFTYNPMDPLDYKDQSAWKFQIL
ETV1, sequence (P50549 whole entry): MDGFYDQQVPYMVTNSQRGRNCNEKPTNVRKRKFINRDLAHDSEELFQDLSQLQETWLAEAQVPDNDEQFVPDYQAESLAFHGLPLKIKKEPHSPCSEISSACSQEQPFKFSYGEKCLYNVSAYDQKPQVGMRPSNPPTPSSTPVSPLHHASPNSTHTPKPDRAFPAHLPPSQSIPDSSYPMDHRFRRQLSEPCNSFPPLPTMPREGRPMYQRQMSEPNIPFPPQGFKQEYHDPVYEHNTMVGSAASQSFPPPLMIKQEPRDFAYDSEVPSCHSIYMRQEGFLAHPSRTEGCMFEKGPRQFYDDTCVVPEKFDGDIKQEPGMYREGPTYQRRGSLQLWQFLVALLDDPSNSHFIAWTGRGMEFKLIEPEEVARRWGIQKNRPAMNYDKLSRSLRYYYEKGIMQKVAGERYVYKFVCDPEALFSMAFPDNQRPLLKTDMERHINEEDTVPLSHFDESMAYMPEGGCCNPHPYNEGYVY
HSF1, sequence (Q00613 whole entry): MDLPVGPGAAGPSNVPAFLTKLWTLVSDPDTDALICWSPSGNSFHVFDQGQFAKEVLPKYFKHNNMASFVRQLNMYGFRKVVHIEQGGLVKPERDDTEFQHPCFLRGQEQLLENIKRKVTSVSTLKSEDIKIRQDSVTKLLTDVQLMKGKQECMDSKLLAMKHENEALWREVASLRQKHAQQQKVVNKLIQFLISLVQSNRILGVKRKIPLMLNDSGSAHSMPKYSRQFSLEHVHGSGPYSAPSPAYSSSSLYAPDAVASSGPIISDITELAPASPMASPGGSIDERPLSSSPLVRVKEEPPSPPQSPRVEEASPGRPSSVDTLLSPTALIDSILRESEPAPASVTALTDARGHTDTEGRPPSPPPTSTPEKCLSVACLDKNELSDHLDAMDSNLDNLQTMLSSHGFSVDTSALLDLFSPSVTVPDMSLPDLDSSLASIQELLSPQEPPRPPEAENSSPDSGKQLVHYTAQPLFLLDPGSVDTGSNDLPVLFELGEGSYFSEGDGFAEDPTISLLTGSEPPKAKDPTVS

Question: Which binding signal (FEV) does the source give for ATACAG here?
Answer: The binding signal was 1.14 fold enrichment (6-mer frequency, TF over GST control).

Question: And the binding signal (ETV5)?
Answer: The binding signal was 1.13 fold enrichment (6-mer frequency, TF over GST control).

Question: And the binding signal (HSF1)?
Answer: The binding signal was 1.02 fold enrichment (6-mer frequency, TF over GST control).

Question: And the binding signal (SPIC)?
Answer: The binding signal was 1.14 fold enrichment (6-mer frequency, TF over GST control).

Question: And the binding signal (ELF4)?
Answer: The binding signal was 1.18 fold enrichment (6-mer frequency, TF over GST control).

Question: And the binding signal (ELK4)?
Answer: The binding signal was 1.08 fold enrichment (6-mer frequency, TF over GST control).

Question: What about the binding signal (ETV2) of the same sequence?
Answer: Its binding signal is 1.24 fold enrichment (6-mer frequency, TF over GST control).

Question: And the binding signal (ELF3)?
Answer: The binding signal was 1.12 fold enrichment (6-mer frequency, TF over GST control).

Question: And the binding signal (CRX)?
Answer: The binding signal was 1.02 fold enrichment (6-mer frequency, TF over GST control).

Question: And the binding signal (ETV1)?
Answer: Its binding signal is 1.11 fold enrichment (6-mer frequency, TF over GST control).

Question: And the binding signal (ERF)?
Answer: The binding signal was 1.16 fold enrichment (6-mer frequency, TF over GST control).

Question: What about the binding signal (ETV3L) of the same sequence?
Answer: Its binding signal is 1.1 fold enrichment (6-mer frequency, TF over GST control).

Question: And the binding signal (ETS2)?
Answer: The binding signal was 1.17 fold enrichment (6-mer frequency, TF over GST control).

Question: And the binding signal (SPDEF)?
Answer: The binding signal was 1.21 fold enrichment (6-mer frequency, TF over GST control).

Question: And the binding signal (ETV7)?
Answer: The binding signal was 1.18 fold enrichment (6-mer frequency, TF over GST control).

Question: What about the binding signal (ELF5) of the same sequence?
Answer: Its binding signal is 1.17 fold enrichment (6-mer frequency, TF over GST control).

Question: What about the binding signal (ETV3) of the same sequence?
Answer: The binding signal was 1.18 fold enrichment (6-mer frequency, TF over GST control).

Question: And the binding signal (ETV6)?
Answer: The binding signal was 1.12 fold enrichment (6-mer frequency, TF over GST control).
